CIT2-GFP yeast: yeast TOR pathway CIT2-GFP modulation; S. cerevisiae CIT2-GFP strain, flow cytometry, 3 h; 100 means same as DMSO wells; GFP response vs DMSO, % at 10 µM; 0.065% of 320,000 active;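 active = GFP response relative to DMSO above a set limit, near the screen mean plus 3 SD, cut at about 150% in these data; inconclusive = Fewer than 70 cells measured for a yeast strain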;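 note: ratio of well median GFP fluorescence to mean of DMSO wells on the plate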
Efflux pump inh: antifungal efflux pump inhibition, Nile Red retention; inhibition, % at 10 µM; AID 485275; 0.44% of 330,000 active; S. cerevisiae Candida pump triplex;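 active = plate passing quality check with inhibition over a set limit, or well fluorescence over plate mean plus 4 SD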;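 note: Nile Red retained in pooled yeast measured as flow cytometry median fluorescence; higher means more Nile Red kept so more efflux inhibition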
AGP1-GFP MLPCN: yeast TOR pathway AGP1-GFP modulation; S. cerevisiae AGP1-GFP multiplex flow cytometry, 3 h; GFP as percent of DMSO wells; GFP response vs DMSO, % at 10 µM; 0.02% of 320,000 active; AID 2066;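 active = GFP response relative to DMSO above a set limit, near screen average plus 3 SD, cut at about 150% in these data; inconclusive = fewer than 70 cells counted for the yeast strain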;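 note: median GFP channel fluorescence of the gated AGP1 strain per well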
RPL19A TOR yeast: alters RPL19A-GFP fluorescence in TOR pathway yeast screen; S. cerevisiae RPL19A-GFP strain, flow cytometry, 3 h; active compounds read low; percent response vs DMSO, % at 10 µM; 0.3% of 330,000 active;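 active = percent response vs DMSO below 50%; inconclusive = fewer than 70 events counted for the yeast strain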;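 note: median channel GFP fluorescence of the barcoded RPL19A-GFP strain; lower means less RPL19A-GFP as with rapamycin TOR inhibition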
LAP4 TOR yeast: alters LAP4-GFP fluorescence in TOR pathway yeast screen | S. cerevisiae LAP4-GFP multiplex, flow cytometry GFP, 3 h; median GFP as percent of DMSO wells | 0.34% of 320,000 active | GFP response vs DMSO, % at 10 µM | AID 2023;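 active = GFP response vs DMSO above a set limit, about the screen mean plus 3 SD, cut at about 150% in these data; inconclusive = under 70 cell events counted for the yeast strain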
MEP2-GFP yeast: modulators of TOR pathway MEP2-GFP in S. cerevisiae; 0.51% of 330,000 active; S. cerevisiae MEP2-GFP strain, flow cytometry GFP, 3 h; 100% = DMSO control level; GFP response vs DMSO, % at 10 µM; AID 2016;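 active = GFP response versus DMSO above a set limit, roughly screen mean plus 3 SD, cut at about 180% in these data; inconclusive = fewer than 70 cells counted for a yeast strain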;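 note: median GFP fluorescence of the barcode-gated MEP2-GFP cells per well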
Of the large screens only hits and unclear results are named; the others gave an inactive call; [ ] = another dose, or the depositor's remark. Hits are enriched below; roughly 1.3% of the tested compounds scored in any of these assays.

COC(=O)c1ccc(/C=C2/SC(=S)N(CCC(=O)NCCCN3CCOCC3)C2=O)cc1	CIT2-GFP yeast inconclusive, AGP1-GFP MLPCN inconclusive, MEP2-GFP yeast 566[may fluoresce violet]
CN1CCN(CCC(=O)N2c3ccccc3Sc3ccc(Cl)cc32)CC1	none
O=C(Nc1ccc(CN2CCOCC2)cc1)c1ccccc1F	CIT2-GFP yeast inconclusive, RPL19A TOR yeast 41[may fluoresce violet]
c1ccc(OCCSc2nc3ccccc3[nH]2)cc1	CIT2-GFP yeast inconclusive, RPL19A TOR yeast 44[may fluoresce violet], MEP2-GFP yeast 182[may fluoresce violet] (no result: AGP1-GFP MLPCN)
CCN(CC)c1ccc2cc(C(N)=O)c(=O)oc2c1	none
C#CCOCCOCCOCCNc1nc(N2CCN(C(=O)CCCCCCCCCCNC(=O)[C@H]([C@@H](C)CC)n3cc(CCCCN=C(N)N)nn3)CC2)nc(N2CCN(C(=O)CCCCCCCCCCNC(=O)[C@H](CCCN=C(N)N)n3cc(C[C@@H](C)CC)nn3)CC2)n1	Efflux pump inh 6.2, LAP4 TOR yeast 165
CSc1cccc(CN2CCN(Cc3ccc(F)c(F)c3)C(CCO)C2)c1 (configuration not stated)	none
CCOC(=O)C1(C)/C(=N/Nc2ccccc2Cl)C(=O)C(=O)N1c1ccccc1 (configuration not stated)	CIT2-GFP yeast inconclusive, RPL19A TOR yeast 41[may fluoresce violet], MEP2-GFP yeast 561[may fluoresce violet] (no result: AGP1-GFP MLPCN)
CCN(CC)S(=O)(=O)c1ccc(N/N=C/c2cc(OC)c(OC)cc2OC)nc1	CIT2-GFP yeast inconclusive, MEP2-GFP yeast 201[may fluoresce violet]
Cc1nc(SC(C)C(=O)Nc2c(C)n(C)n(-c3ccccc3)c2=O)nc(C)c1C (configuration not stated)	none
CCCc1ccc(/C=C2\C(=O)c3ccccc3C(O)=C2C(=O)OCC)cc1	Efflux pump inh 1.9
O=C(Cc1ccccc1)NNc1c2ccccc2nc2ccccc12	none
CCCOc1ccc(-c2c(C(=O)N/N=C/C3CCCCC3)nnn2-c2nonc2N)cc1	CIT2-GFP yeast inconclusive, AGP1-GFP MLPCN inconclusive, RPL19A TOR yeast 27[may fluoresce violet]
CCCCOc1ccc(C(=O)NCC(=O)NCC(c2ccc(F)cc2)N2CCOCC2)cc1 (configuration not stated)	none
Nc1c(C(=O)Nc2ccccc2)c2nc3ccccc3nc2n1CCCN1CCOCC1	CIT2-GFP yeast inconclusive, AGP1-GFP MLPCN inconclusive, RPL19A TOR yeast 42[may fluoresce violet]
C/C(=N\NC(=O)CC#N)c1cc2ccc(O)cc2oc1=O	CIT2-GFP yeast inconclusive, AGP1-GFP MLPCN inconclusive, RPL19A TOR yeast 16[may fluoresce violet], MEP2-GFP yeast 201[may fluoresce violet]
O=C(O)c1cc(Br)ccc1NS(=O)(=O)c1cccc2nsnc12	none
O=C(Cn1ncc2c3ccccc3n(Cc3ccccc3)c2c1=O)NCCN1CCOCC1	CIT2-GFP yeast inconclusive, AGP1-GFP MLPCN inconclusive, RPL19A TOR yeast 29[may fluoresce violet]
C/C(=N/OC(=O)c1ccc(F)cc1)c1ccc(C)cc1	CIT2-GFP yeast inconclusive, MEP2-GFP yeast 327[may fluoresce violet]
CCOC(=O)c1ccc(Nc2nc(C)cc(C)n2)cc1	none
Cc1ccc(NC(=S)N(CCCN2CCOCC2)Cc2cccs2)c(C)c1	MEP2-GFP yeast 222
Cc1cc(C)c2c(N)c3ccccc3nc2n1	CIT2-GFP yeast inconclusive, RPL19A TOR yeast 15[may fluoresce violet]
CCOc1ccc2c(c1)c(C(C)=O)c(C)n2-c1ccccc1	CIT2-GFP yeast inconclusive, RPL19A TOR yeast 35[may fluoresce violet], MEP2-GFP yeast 628[may fluoresce violet] (no result: AGP1-GFP MLPCN)
CCCCOc1ccc(C(=O)N(Cc2ccco2)C2CCS(=O)(=O)C2)cc1 (configuration not stated)	none
CCOC(=O)Cc1cc(=O)n(-c2nc3ccccc3s2)[nH]1	none
CN(CCCC(=O)NCc1ccc2c(c1)OCO2)S(=O)(=O)c1ccc([N+](=O)[O-])cc1	none
CC(C(=O)Nc1ccccc1)N(C)CCOc1ccccc1 (configuration not stated)	CIT2-GFP yeast inconclusive, RPL19A TOR yeast 40[may fluoresce violet], MEP2-GFP yeast 299[may fluoresce violet]
COc1ccc(C2C(C(=O)NCc3ccccc3)=C(C)Nc3ncnn32)cc1OC (configuration not stated)	CIT2-GFP yeast inconclusive, AGP1-GFP MLPCN inconclusive, MEP2-GFP yeast 200[may fluoresce violet]
COc1ccc(S(=O)(=O)Nc2c(O)ccc3ccccc23)cc1OC	none

Compound activity deposited in PubChem BioAssay by NMMLSC.
